Assay outcomes (PubChem BioAssay)
JMJD2A Tudor: qHTS Assay for Inhibitors of JMJD2A-Tudor Domain. Lysine-specific demethylase 4A (Homo sapiens), O75164. AID 504339, 2011. AlphaScreen JMJD2A-Tudor / H3K4me3 peptide binding. Potency, µM (top dose mostly 114 µM), for inactives: top-dose activity change, negative = inhibition, actives largely listed as inhibitors. 390,000 compounds, 4.4% hits; also: potency is read from the fitted curve at half-maximal effect; % is scaled to controls: 0 for no effect and ±100 for the full control effect; nearly all actives have a fitted effect of over 50% in size
Target sequence (O75164 whole entry, looked up, the tested form may be a part): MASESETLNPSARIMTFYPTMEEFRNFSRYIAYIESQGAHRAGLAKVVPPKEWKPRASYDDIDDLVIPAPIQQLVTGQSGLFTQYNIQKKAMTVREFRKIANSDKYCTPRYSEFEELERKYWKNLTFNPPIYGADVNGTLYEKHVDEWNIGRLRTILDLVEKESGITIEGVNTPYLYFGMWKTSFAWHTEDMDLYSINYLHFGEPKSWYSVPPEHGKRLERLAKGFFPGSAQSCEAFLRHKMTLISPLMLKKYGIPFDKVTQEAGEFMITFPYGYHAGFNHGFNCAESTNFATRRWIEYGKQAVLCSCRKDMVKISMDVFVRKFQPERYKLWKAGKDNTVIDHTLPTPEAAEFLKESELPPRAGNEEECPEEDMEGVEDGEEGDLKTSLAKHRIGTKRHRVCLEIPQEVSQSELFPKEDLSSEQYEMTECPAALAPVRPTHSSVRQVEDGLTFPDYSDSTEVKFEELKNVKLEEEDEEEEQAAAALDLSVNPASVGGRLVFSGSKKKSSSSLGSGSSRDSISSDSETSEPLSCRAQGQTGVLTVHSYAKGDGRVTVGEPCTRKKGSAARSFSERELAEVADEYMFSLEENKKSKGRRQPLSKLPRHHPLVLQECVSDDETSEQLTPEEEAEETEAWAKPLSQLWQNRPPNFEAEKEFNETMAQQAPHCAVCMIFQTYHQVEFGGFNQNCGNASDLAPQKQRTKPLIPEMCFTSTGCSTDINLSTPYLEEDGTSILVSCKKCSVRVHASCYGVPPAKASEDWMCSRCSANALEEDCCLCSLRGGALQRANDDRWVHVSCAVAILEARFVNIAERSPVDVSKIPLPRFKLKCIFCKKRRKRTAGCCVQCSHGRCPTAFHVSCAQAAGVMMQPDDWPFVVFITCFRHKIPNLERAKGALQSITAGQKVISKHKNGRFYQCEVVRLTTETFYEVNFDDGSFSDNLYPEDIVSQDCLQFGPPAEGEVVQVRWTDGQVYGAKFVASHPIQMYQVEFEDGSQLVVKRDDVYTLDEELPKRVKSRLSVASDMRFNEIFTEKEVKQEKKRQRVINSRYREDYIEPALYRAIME
G9a inh: qHTS Assay for Inhibitors of Histone Lysine Methyltransferase G9a. Histone-lysine N-methyltransferase EHMT2 (Homo sapiens), Q96KQ7. G9a H3K9 monomethylation, AlphaScreen, 2 h. Potency, µM (doses to about 102 µM), without a hit: top-dose activity, negative = inhibition, most hits filed as inhibitors. 350,000 compounds, 8.8% hits. AID 504332, 2011; also: potency is read from the fitted curve at half-maximal effect; % is scaled to controls: 0 for no effect and ±100 for the full control effect; nearly all actives have a fitted effect of over 75% in size
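Methyltransferase reactions run at room temperature for 2 h (20 nM enzyme, 500 nM biotin-H3K9 peptide, 20 uM SAM) after a 15 min compound preincubation; product detected by AlphaScreen beads and anti-H3K9me1 antibody.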
PI5P4Ka inh: qHTS for Inhibitors of phosphatidylinositol 5-phosphate 4-kinase (PI5P4K); 330,000 compounds, 1.2% hits; AID 652105, 2013; PI5P4Kalpha enzyme, ADP-Glo luminescence, 60 min; stronger effect = lower value; Phosphatidylinositol 5-phosphate 4-kinase type-2 alpha (Homo sapiens), P48426; max response, %; active = max response of -50% or lower; inconclusive = between -30% and -50%; inactive = -30% or higher; also: value at the top dose of about 77 µM; % is scaled to controls: 0 for no effect and ±100 for the full control effect
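Single end-point luminescence (ADP-Glo) quantified ADP from PI5P4Kalpha turnover; ATP 5 microM final, 1 h at RT, 0.1% CHAPS and 0.28 mM EGTA in HEPES pH 7.4.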
PLK1 PBD inh: qHTS for Inhibitors of PLK1-PDB (polo-like kinase 1 - polo-box domain): Primary Screen; Serine/threonine-protein kinase PLK1 (Homo sapiens), P53350; Plk1 PBD binding of FITC phosphopeptide, fluorescence polarization; Potency, µM, for the others: max response, negative = inhibition, usual class: inhibitors; 360,000 compounds, 2.8% hits; AID 720504, 2013; also: potency is read from the fitted curve at half-maximal effect; series mostly up to about 57 µM; % is scaled to controls: 0 for no effect and ±100 for the full control effect; nearly all actives have a fitted effect of over 65% in size
BAZ2B inh: qHTS Assay for Inhibitors of BAZ2B; Bromodomain adjacent to zinc finger domain protein 2B (Homo sapiens), Q9UIF8; AlphaScreen BAZ2B-H3K14Ac peptide displacement; Potency, µM (titrated, usually from 114 µM), inactives show at the highest dose activity change, negative = inhibition, most hits filed as inhibitors; 360,000 compounds, 4.4% hits; also: potency is read from the fitted curve at half-maximal effect; % is scaled to controls: 0 for no effect and ±100 for the full control effect; nearly all actives have a fitted effect of over 60% in size
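BAZ2B (50 nM) with biotin-H3(5-23)K14Ac peptide (50 nM) in PBS pH 7.4, 0.01% Tween-20, preformed 30 min, then compound 30 min at room temperature; top concentration 110uM. AlphaScreen streptavidin donor/nickel chelate acceptor beads (10 ug/mL final), 20 min dark, signal read.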
HP1b chromo inh: HTS for Inhibitors of HP1-beta Chromodomain Interactions with Methylated Histone Tails | Chromobox protein homolog 1 (Homo sapiens), P83916 | AID 540317, 2011 | Potency, µM (titrated, usually from 114 µM), without a hit: at the top dose activity change, negative = inhibition, actives largely listed as inhibitors | AlphaScreen HP1-beta / biotin-H3K9me3 peptide binding | 390,000 compounds, 0.56% hits; also: potency is read from the fitted curve at half-maximal effect; nearly all actives have a fitted effect of over 70% in size
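HP1-beta protein (50 nM final) preincubated 30 min at room temperature with biotinylated H3(1-18)K9me3 peptide (50 nM) in PBS pH 7.4, 0.01% Tween-20, then compound added for 30 min. AlphaScreen streptavidin donor/nickel chelate acceptor beads (10 ug/mL final), 30 min dark, luminescence read.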
* = called active by the depositor; ? = inconclusive; . = no result given; [ ] = remark or other dose. A selection: hits, their analogues and other compounds. The true share with any hit is near 12%. Unless noted, calls follow the shape of the dose curve; as a rule, active = well fitted curve in the direction sought with a large enough effect; inconclusive = small, poorly fitted or top-dose-only effect, or another doubt; inactive = no such curve, though single readings can be large; an effect the other way counts as inactive or inconclusive.

SMILES	JMJD2A Tudor	G9a inh	PI5P4Ka inh	PLK1 PBD inh	BAZ2B inh	HP1b chromo inh
CCN(c1ccccc1)S(=O)(=O)c1ccc(Cl)c(NC(=O)CSc2nncs2)c1	79.4µM*	4.7%	-19.8	1.4%	3.5%	18.5%
Cc1ccc(C)n1NC(=O)c1ccco1	-14.7%	39.8µM*	4.2	-10.3%	-0.8%	15.7%
Cc1ccc2nc(SCC(=O)Nc3ccc4[nH]c(=O)[nH]c4c3)[nH]c2c1	-25.3%	7.94µM*	-1.9	-26.5%	-22.4%	3.6%
CSCCC(NC(=O)c1cccc(S(=O)(=O)N2CCOCC2)c1)C(=O)Nc1cccc(C)c1 (configuration not stated)	-2.0%	10µM*	-0.6	0.1%	-4.0%	19.7%
CN1CCN(/C=C2\SC(=S)NC2=O)CC1	-6.2%	-8.4%[12.7 µM]	-11.5	-4.5%	-10.4%	41.9%
COc1ccccc1NC(=O)C1=C(C)Nc2nc3ccccc3n2C1c1ccccc1Cl (configuration not stated)	-28.3%	2.9%[59 µM]	.	.	2.3%	9.3%
FC(F)(F)c1ccccc1-c1nc(N2CCOCC2)c2ccccc2n1	.	7.1%[0.501 µM]	.	.	.	.
CC1(C)Cc2c(cnn2-c2cccc(F)c2)C(NC(=O)CCN2CCCC2=O)C1 (configuration not stated)	0.7%	.	-5.2	-13.1%	-1.8%	19.7%
C/C=C\C=C/C(=O)Nc1cccc(C2=NOC3(C2)C[C@@H](C(N)=O)N(C(=O)COc2ccc(Cl)cc2)C3)c1 (some centres not stated)	70.8µM*	?	?	?	?	?
CC1CCN(c2ccc(-c3cccc(NS(=O)(=O)c4cccs4)c3)nn2)CC1	-32.6%	9.1%[59 µM]	.	.	-14.1%	1.9%[57 µM]
Cn1ccnc1SCC(=O)c1ccc(Br)cc1	?	50.1µM*	.	-26.4%	?	-13.6%
CCc1ccc(OCC(=O)Nc2cc(-c3ccc(C)cc3)no2)cc1	-20.5%	-21.9%[59 µM]	.	.	-5.5%	42.4%
O=S(=O)(NCC(c1ccco1)N1CCN(c2ccc(F)cc2)CC1)c1cc(F)ccc1F (configuration not stated)	?	34.3%[59 µM]	.	.	7.6%	16.7%
COc1ccc(-n2ncc3c2CC(C)(C)CC3NC(=O)c2c(C)cc(=O)oc2C)cc1 (configuration not stated)	?	?	-2.9	23.8µM*	-10.4%[57.1 µM]	16.7%
O=C(Cc1nn[nH]n1)c1ccccc1O	44.7µM*	-3.6%[59 µM]	0.8	1.5%	-7.8%	-9.0%
COc1cc(/C=N/NC(=O)c2cccc(S(=O)(=O)N3CCOCC3)c2)cc(OC)c1O	-19.2%	39.8µM*	-8.8	-3.8%	-13.4%	16.8%
Cc1cc(C)c(NC(=O)/C(=C/c2ccco2)c2ccccc2)c(C)c1	-33.3%	44.7µM*	-9.6	-15.1%	-36.3%	-3.2%
COC1=CC(=O)C=C(OC)C1=O	-15.8%	?	-50.9*	5.97µM*	.	?
CCOc1ccccc1C(=O)Nc1cc(-c2nc3cccnc3s2)ccc1C	?	10µM*	.	.	31.6µM*	4.3%
COc1ccc(OC)c(CCNc2nccn(-c3ccc(C)c(C)c3)c2=O)c1	56.2µM*	15.8µM*	.	.	25.1µM*	?
O=C(CCNC(=O)C1CCN(S(=O)(=O)c2ccccc2)CC1)NCc1ccc(Cl)c(Cl)c1	23.7%	19.8%	0.0	2.9%	-2.7%	48.8%
CSc1ccc(CN2CCC(C)(Oc3ccc(-n4ccnc4)cc3)C2)cc1 (configuration not stated)	.	.	-6.2	-10.2%	.	.
COc1ccc(NC(=O)N2CC[C@@]3(CCCN(C(=O)c4c(C)noc4C)C3)C2)cc1	.	-3.0%[12.7 µM]	.	.	.	.
OCC[C@@H]1C[C@@H](O)[C@H](O)[C@@]2(CCCc3ccccc3O2)O1	-14.0%	-8.4%	-0.4	-4.0%	1.5%	15.7%
